An excerpt weighted towards active compounds, which were near 4.8% of everything screened.
hgDAF-12 ag: agonists of H. glycines DAF-12 nuclear receptor | HEK293 GAL4-hgDAF12 UAS-luciferase reporter, agonist luminescence; normalized to butyrate control | activation, % at 6.8 µM | 370,000 tested, 1.8% active;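 active means activation above a cutoff set at the mean of all screened compounds plus 3 SD, cut at about 10% in these data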;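 further: 0% = DMSO wells and 100% = sodium butyrate wells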
SMARCA2 act: increases SMARCA2 function in MMTV reporter cells; AID 652017; 370,000 tested, 1% active; MG213 cells, MMTV-luciferase reporter, dexamethasone, overnight; activation, % at 9.1 µM; in the data active means activation above about 7.8%;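 further: 0% = vehicle wells and 100% = reference activator wells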
ssDAF-12 act: S. stercoralis DAF-12 activation, primary screen | 370,000 tested, 1% active | AID 652126 | activation, % at 6.8 µM | HEK293 ssDAF-12/GRIP1 lit1-tk-luc reporter, luminescence; % of 3 µM dafachronic acid response;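 active means activation above the mean over all tested compounds plus 3 SD, cut at about 0.9% in these data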;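 further: 0% = DMSO-only wells and 100% = 3 µM delta7-dafachronic acid wells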
hcDAF12 agonist: activators of H. contortus DAF-12 nuclear receptor; HEK293 hcDAF-12 lit1-tk-luc reporter, luminescence; 0% DMSO, 100% Δ7-dafachronic acid; activation, % at 6.8 µM; 370,000 tested, 1.4% active;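 active means activation above the mean of all tested compounds plus 3 SD, cut at about 5.5% in these data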;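 further: 100% = response to 3 µM Δ7-dafachronic acid high control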
DAX1 inh-1: DAX1 (NR0B1) inhibition, primary screen; HEK293T StAR-luciferase reporter, SF-1/DAX-1 repression relief; inhibition, % at 6.8 µM; 370,000 tested, 1.1% active;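 active means inhibition above the mean over all tested compounds plus 3 SD, cut at about 3.6% in these data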;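 further: 0% = DAX-1 cells with DMSO and 100% = cells lacking DAX-1 with DMSO; higher inhibition means more luminescence from relief of DAX-1 repression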
DAX1 inh-2: NR0B1 (DAX1) inhibition | P51843 | HEK293 Gal4-DAX1 luciferase reporter, luminescence | inhibition, % at 6.75 µM | 340,000 tested, 0.99% active;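 active means inhibition above the mean over all tested compounds plus 3 SD, cut at about 4.2% in these data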;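 further: 0% = DAX1-transfected cells with DMSO and 100% = empty-vector control cells with DMSO; inhibition shows as a rise in luminescence from relieved DAX1 repression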
Target sequence (P51843 207-470 limits assumed): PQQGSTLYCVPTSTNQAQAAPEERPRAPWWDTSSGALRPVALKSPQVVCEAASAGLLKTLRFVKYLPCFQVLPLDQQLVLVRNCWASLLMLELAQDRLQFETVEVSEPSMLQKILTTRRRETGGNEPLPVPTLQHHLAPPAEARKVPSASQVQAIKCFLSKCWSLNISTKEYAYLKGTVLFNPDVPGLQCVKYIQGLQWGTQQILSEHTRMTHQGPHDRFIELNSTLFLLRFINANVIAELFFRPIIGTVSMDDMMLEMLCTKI
hgDAF12 ag: confirmation of H. glycines DAF-12 agonists; activation, % at 6.8 µM; HEK293 GAL4-hgDAF12 luciferase reporter, agonist mode; percent of butyrate response; shares compounds with hgDAF-12 ag; AID 743050; 3,300 tested, 80% active;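 active means mean activation over triplicate wells above the hit cutoff derived from the earlier primary screen, cut at about 11% in these data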;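 further: 0% = DMSO low control and 100% = 2 mM sodium butyrate high control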
LXRb DAF12 ctr: LXR-beta agonism as DAF-12 counter-screen | shares compounds with hgDAF-12 ag | HEK293 Gal4-LXR luciferase reporter, 24 h | activation, % at 6.8 µM | 3,300 tested, under 10 active | AID 743051;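 active means mean activation of the triplicate above a set limit carried over from the primary screen, none filed active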
Target sequence (P55055 whole entry, looked up, the tested form may be a part): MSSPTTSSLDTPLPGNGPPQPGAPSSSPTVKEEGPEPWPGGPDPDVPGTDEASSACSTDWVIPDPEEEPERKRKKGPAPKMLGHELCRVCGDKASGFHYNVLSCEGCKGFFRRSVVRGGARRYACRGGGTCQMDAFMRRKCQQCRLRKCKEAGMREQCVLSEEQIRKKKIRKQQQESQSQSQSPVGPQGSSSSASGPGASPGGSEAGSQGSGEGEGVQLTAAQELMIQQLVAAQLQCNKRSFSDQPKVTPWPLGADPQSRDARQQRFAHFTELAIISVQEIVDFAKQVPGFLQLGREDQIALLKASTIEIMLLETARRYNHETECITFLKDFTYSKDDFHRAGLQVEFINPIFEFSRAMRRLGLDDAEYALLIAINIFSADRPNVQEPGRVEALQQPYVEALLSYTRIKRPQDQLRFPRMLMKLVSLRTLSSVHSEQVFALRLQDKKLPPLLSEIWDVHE
Numbers without * were called inactive; x = no result shown.

SMILES | hgDAF-12 ag | SMARCA2 act | ssDAF-12 act | hcDAF12 agonist | DAX1 inh-1 | DAX1 inh-2 | hgDAF12 ag | LXRb DAF12 ctr
O=C(Nc1ccc2oc(-c3ccccc3)nc2c1)C1CCCO1 (configuration not stated) | 28.1* | 4.7 | 1.2* | 5.1 | 3.4 | 3.7 | 14.8* | 0.7
O=C(NC1CCCCCC1)c1ccc(CS(=O)(=O)Cc2ccccc2F)o1 | 5.0 | -4.4 | -1.2 | -0.3 | 0.0 | 0.1 | x | x
COC(=O)C1=C(C)N(C)C(=NCc2ccc3c(c2)OCO3)NC1c1ccc(C(F)(F)F)cc1 (configuration not stated) | 1.3 | -2.7 | -0.3 | -0.3 | -0.1 | x | x | x
CCOC(=O)/C=C/c1cccc(OC)c1O | 14.2* | 6.2 | 0.6 | 1.8 | 3.8* | x | 13.7* | 0.5
CC(C=NN=C1C(=O)Nc2ccccc21)=Cc1ccccc1 | -2.1 | -2.0 | -0.4 | -1.2 | -1.8 | x | x | x
CCN(CC)c1ccc(/C=N/NC(=O)c2ccc(Br)o2)cc1 | 17.4* | 5.6 | 0.2 | 1.9 | 1.8 | 1.6 | 18.6* | 0.7
Cc1ccc(Nc2cc(-n3cccn3)ncn2)c(C)c1 | 15.2* | 6.7 | -0.7 | -0.9 | 3.1 | 2.9 | 11.5* | 0.6
COc1ccc(-c2cc3ccccc3oc2=O)cc1NC(=O)c1ccc(Br)o1 | 5.7 | 5.4 | 0.0 | 3.4 | 0.2 | 2.9 | x | x
O=C(O)c1ccc2c(c1)C(=O)N(c1cccc(-c3nc4ccccc4s3)c1)C2=O | 15.6* | 2.6 | -0.9 | 0.1 | 1.1 | 0.6 | 3.1 | 0.1
C=C(C)C1CC=C(C)/C(=N/NC(=O)c2cccc([N+](=O)[O-])c2)C1 (configuration not stated) | 4.1 | 1.8 | -1.0 | 1.1 | -0.4 | 0.9 | x | x
Nc1ccc(-c2nc3ccc([N+](=O)[O-])cc3[nH]2)cc1 | 15.7* | 4.5 | 0.3 | 2.0 | 4.3* | 1.8 | 14.8* | 0.7
COC(=O)c1sc(NC(=O)c2ccoc2C)nc1C | 3.1 | 0.3 | -0.3 | -0.6 | 1.3 | -0.7 | x | x
COc1ccc2c(c1)c[n+](C)c1c3cc(OC)c(OC)cc3ccc21 | 8.3 | 4.1 | -1.9 | -4.2 | -4.3 | x | x | x
O=C(c1ccc2c(c1)C(=O)NC2=O)c1ccc2c(c1)C(=O)NC2=O | 0.8 | -1.2 | 0.0 | 0.1 | -1.1 | x | x | x
O=C1c2ccccc2C(=O)N1CSc1nnc(Nc2ccccc2F)s1 | -0.7 | 6.6 | -1.4 | -0.4 | 1.4 | -2.0 | x | x
CSc1ccccc1C(=O)NCCOc1ccccc1C | -0.7 | -3.4 | -1.6 | -2.0 | -0.7 | -1.6 | x | x
COC(=O)C1=C(C)N(Cc2ccccc2C(F)(F)F)C(=NCc2ccccc2)NC1CCc1ccccc1 (configuration not stated) | 3.1 | 2.3 | -1.3 | -0.5 | -0.8 | x | x | x
O=C(Nc1ccnn1C1CCN(CC2CC=CCC2)CC1)c1ccccc1 (configuration not stated) | -1.1 | -3.1 | -0.6 | -1.1 | 0.3 | 0.5 | x | x
COc1cc(O)cc2cc3c(c(O)c12)C(=O)CC(C)(O)O3 (configuration not stated) | 15.2* | 4.8 | -1.6 | 1.3 | -0.1 | 2.3 | 4.3 | 0.3
Cc1ccc(C2=N/C(=C\N3CCCCC3)C(=O)O2)cc1 | 14.3* | 2.2 | -0.1 | 6.4* | 2.1 | 2.9 | 8.7 | 0.8
Cc1ccc(C2=N/C(=C\N(C)C)C(=O)O2)cc1 | 15.4* | 6.3 | -1.2 | 0.2 | 0.5 | 1.2 | 9.7 | 0.3
COc1ccc2oc(=O)c(-c3nc4ccccc4o3)cc2c1 | 3.0 | 6.8 | -0.2 | -0.1 | 0.2 | 1.6 | x | x
O=C(CSc1nc2ccccc2[nH]1)c1ccccc1F | 16.2* | 6.2 | -0.4 | 5.8* | 1.4 | 2.0 | 12.2* | 0.6
O=C(Cc1ccccc1)N/N=C/c1ccc2c(c1)OCO2 | 16.4* | 4.5 | -0.6 | 4.0 | 1.3 | x | 12.2* | 0.5
Cc1ccc(C(=O)N2CCC[C@@H]2C(=O)N2CCC[C@H]2C(=O)NCc2ccccc2)cc1 | -0.4 | -5.3 | -0.6 | -1.4 | -0.3 | x | x | x
SMILES | hgDAF-12 ag | SMARCA2 act | ssDAF-12 act | hcDAF12 agonist | DAX1 inh-1 | DAX1 inh-2 | hgDAF12 ag | LXRb DAF12 ctr
COc1ccc(C2C(C(=O)Nc3ccc(F)cc3)CCC(=O)N2c2ccc(OC)cc2)cc1 (configuration not stated) | -0.9 | -1.9 | -1.3 | -1.2 | -0.1 | x | x | x
COC(=O)c1cnc(SCC(=O)c2ccccc2)n1C | 15.3* | 3.4 | -0.1 | 6.1* | 1.6 | 3.7 | 14.0* | 0.6
Cc1cc(C(=O)OCCCN(C)C2CN(Cc3cn(Cc4ccccc4C(F)(F)F)nn3)S(=O)(=O)C2)no1 (configuration not stated) | 0.0 | -1.4 | -1.3 | -1.7 | -1.1 | x | x | x
O=C(c1cc(-c2ccccc2O)on1)N1CCCCCC1 | 13.8* | 2.1 | 0.9 | 2.9 | 1.5 | 1.8 | 10.2 | 0.4
O=C(Nc1ccccc1)c1ccc(-c2ccccc2Cl)o1 | 13.2* | 4.4 | 0.1 | 4.6 | 2.7 | 3.7 | 13.0* | 0.4
CCOC(=O)COc1ccccc1C(=O)c1cnn(-c2ccccc2)c1 | 13.7* | -0.2 | 0.1 | 4.0 | 0.5 | 0.4 | 5.4 | 0.1
Cc1ccc(C(=O)NN=Cc2ccc3c(c2)OCO3)cc1 | 14.9* | 4.0 | 0.2 | 1.4 | 1.5 | 1.2 | 11.7* | 0.4
CCN(CC)S(=O)(=O)c1cc(C(=O)OCC(=O)Nc2ccc(-c3nc4ccc(C)cc4s3)cc2)ccc1F | 16.2* | 4.2 | 1.2* | 5.4 | 1.6 | 1.4 | 18.9* | 1.1
O=C1NC(=Nc2ccccc2)S/C1=C/c1cccs1 | 15.1* | 5.5 | -0.4 | 3.0 | 0.5 | 3.2 | 10.1 | 0.3
Cn1c(NC(=O)C[n+]2cc(-c3ccc(Cl)cc3)n3c2CCC3)cc(=O)n(C)c1=O | -0.7 | 0.5 | -0.8 | 0.7 | -0.3 | -0.2 | x | x
C=C(C)CN(CC)C(=O)CCc1nnc(CCCc2ccccc2)o1 | 17.4* | 2.4 | -0.1 | 3.7 | 1.1 | 1.9 | 11.9* | 0.3
Cc1nnc(NC(=O)c2sc3ccccc3c2Cl)s1 | 16.4* | 4.9 | 0.2 | 4.5 | 3.1 | -3.9 | 11.2* | 0.6
COC(=O)[C@]12C[C@H](CC(=O)NCc3cccc(C(F)(F)F)c3)C(=O)N(CCc3ccc(OC)c(OC)c3)C1=C[C@H](COCc1ccccc1)O[C@@H]2C | -2.2 | 1.6 | -0.8 | -3.9 | -1.6 | x | x | x
CC(C)c1ccc(/C=N/NC(=O)c2cccc(Cl)c2)cc1 | 15.1* | 6.6 | -0.1 | 3.3 | 3.4 | 1.4 | 24.2* | 0.7
O=C(COc1ccc(Cl)cc1)Nc1ccc(Cl)cn1 | 5.3 | 1.5 | -1.0 | 0.0 | 1.6 | 0.8 | x | x
Cc1cccc(NC(=O)c2cc3ccccc3o2)c1 | 19.6* | -0.1 | 1.1* | 6.4* | 3.6 | 2.9 | 18.8* | 0.8
COC(=O)CC#C[C@H](C)[C@@H](NS(C)(=O)=O)C1CCCCC1 | -1.8 | 3.3 | 0.5 | -0.3 | 0.7 | x | x | x
Cc1ccc(-c2cc(C(=O)NCC3CCCO3)no2)cc1 (configuration not stated) | 14.3* | 1.2 | -0.7 | 1.3 | 3.2 | 1.4 | 13.1* | 0.5
O=C(COC(=O)C1=Cc2ccccc2OC1)NCc1ccccc1 | 2.2 | 1.0 | -0.7 | -1.0 | 0.0 | -0.9 | x | x

Assay outcomes from PubChem BioAssay.
